This passage reports AC50 and outcome results from PubChem BioAssay (EPA / NIEHS).

Each structure is given as a SMILES string. Where “and” joins values, the source holds several entries; their conditions need not be identical. Identical values can stand only once. Records with an inconclusive call do not appear. Some compounds were tested as several samples or in several runs, with calls that do not always agree. Calls of active or inactive are those of the source. Rule for the calls, unless noted: active = hit-call score of the fitted dose curve at least 0.9, where 1 is the maximum; inconclusive = response in the unintended direction; inactive = score below 0.9.

Read-out in assay [1]: solute carrier (SLCO1B1), SLCO1B1 (gene 10599)
The assay is described as follows: LTEA_HepaRG_SLCO1B1: Life Technologies and Expression Analysis (LTEA) Assay for solute carrier (SLCO1B1) using HepaRG (AID 2283530; active = hit-call score of the fitted dose curve at least 0.9, where 1 is the maximum; inactive = score below 0.9). Conditions: mRNA level, 48 h; actives raise or lower the signal. The method in brief: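 Differentiated human HepaRG cells were exposed for 48 h in serum-free induction medium to eight half-log concentrations, top 100 uM, in 0.5% DMSO. SLCO1B1 mRNA was measured by qRT-PCR, normalized to ACTB, GAPDH and POLR2A, and fitted bidirectionally against DMSO.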

Read-out in assay [2]: sulfotransferase 2A1 (SULT2A1), SULT2A1 (gene 6822)
The assay can be described thus: LTEA_HepaRG_SULT2A1: Life Technologies and Expression Analysis (LTEA) Assay for sulfotransferase 2A1 (SULT2A1) using HepaRG (AID 2283531; active = hit-call score of the fitted dose curve at least 0.9, where 1 is the maximum; inactive = score below 0.9). Conditions: mRNA level, 48 h; actives raise or lower the signal. The method in brief: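 HepaRG human liver cells, 48 h exposure in serum-free induction medium to 8 half-log concentrations topping at 100 µM (0.5% DMSO), duplicate wells. SULT2A1 mRNA measured by TaqMan qRT-PCR, normalized to ACTB/GAPDH/POLR2A; bidirectional fit against DMSO.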

Read-out in assay [3]: Transforming Growth Factor (TGFA), TGFA (gene 7039)
The assay can be described thus: LTEA_HepaRG_TGFA: Life Technologies and Expression Analysis (LTEA) Assay for Transforming Growth Factor (TGFA) using HepaRG (AID 2283532; active = hit-call score of the fitted dose curve at least 0.9, where 1 is the maximum; inactive = score below 0.9). Conditions: mRNA level, 48 h; actives raise or lower the signal. The method in brief: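 Differentiated human HepaRG cells, plated 48 h then switched to serum-free induction medium, were exposed in duplicate for 48 h to 8-point half-log series from 100 uM in 0.5% DMSO. TGFA mRNA measured by qRT-PCR, normalized to ACTB/GAPDH/POLR2A, bidirectional fit versus DMSO.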

Read-out in assay [4]: Transforming Growth Factor (TGFB1), TGFB1 (gene 7040)
The assay is described as follows: LTEA_HepaRG_TGFB1: Life Technologies and Expression Analysis (LTEA) Assay for Transforming Growth Factor (TGFB1) Transporter using HepaRG (AID 2283533; active = hit-call score of the fitted dose curve at least 0.9, where 1 is the maximum; inactive = score below 0.9). Conditions: mRNA level, 48 h; actives raise or lower the signal. In outline:
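Differentiated HepaRG cells exposed 48 hr in serum-free induction medium to eight half-log concentrations up to 100 uM (0.5% DMSO), duplicate; TGFB1 mRNA by TaqMan qRT-PCR normalised to ACTB, GAPDH, POLR2A; bidirectional fit against DMSO.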

Read-out in assay [5]: Tumor necrosis factor receptor 1 (TNFRSF1A), TNFRSF1A (gene 7132)
The assay can be described thus: LTEA_HepaRG_TNFRSF1A: Life Technologies and Expression Analysis (LTEA) Assay for Tumor necrosis factor receptor 1 (TNFRSF1A) using HepaRG (AID 2283535; active = hit-call score of the fitted dose curve at least 0.9, where 1 is the maximum; inactive = score below 0.9). Conditions: mRNA level, 48 h; actives raise or lower the signal. In outline:
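Differentiated HepaRG cells in serum-free induction medium, exposed 48 h in duplicate to 8 half-log concentrations up to 100 uM in 0.5% DMSO. TNFRSF1A mRNA by Fluidigm TaqMan qRT-PCR, normalized to ACTB, GAPDH, POLR2A; bidirectional fit.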

Read-out in assay [6]: Thyroid Hormone Responsive (THRSP), THRSP (gene 7069)
The assay is described as follows: LTEA_HepaRG_THRSP: Life Technologies and Expression Analysis (LTEA) Assay for Thyroid Hormone Responsive (THRSP) using HepaRG (AID 2283536; active = hit-call score of the fitted dose curve at least 0.9, where 1 is the maximum; inactive = score below 0.9). Conditions: mRNA level, 48 h; actives raise or lower the signal. In outline:
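Differentiated human HepaRG cells were exposed in duplicate for 48 h in serum-free induction medium to eight concentrations (top 100 uM, half-log steps, 0.5% DMSO). Expression was quantified by TaqMan qRT-PCR, normalized to ACTB, GAPDH and POLR2A, with bidirectional fitting against DMSO.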

Read-out in assay [7]: UDP glucuronosyltransferase (UGT1A1), UGT1A1 (gene 54658)
The assay is described as follows: LTEA_HepaRG_UGT1A1: Life Technologies and Expression Analysis (LTEA) Assay for UDP glucuronosyltransferase (UGT1A1) using HepaRG (AID 2283538; active = hit-call score of the fitted dose curve at least 0.9, where 1 is the maximum; inactive = score below 0.9). Conditions: mRNA level, 48 h; actives raise or lower the signal. The method in brief:
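Human liver HepaRG cultures receive test chemical for 48 h, up to 100 uM in 0.5% DMSO, with phenobarbital induction controls. UGT1A1 mRNA is measured by qRT-PCR and normalized to ACTB, GAPDH and POLR2A.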

Read-out in assay [8]: UDP glucuronosyltransferase (UGT1A6), UGT1A6 (gene 54578)
The assay can be described thus: LTEA_HepaRG_UGT1A6: Life Technologies and Expression Analysis (LTEA) Assay for UDP glucuronosyltransferase (UGT1A6) using HepaRG (AID 2283539; active = hit-call score of the fitted dose curve at least 0.9, where 1 is the maximum; inactive = score below 0.9). Conditions: mRNA level, 48 h; actives raise or lower the signal. The method in brief: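 Differentiated HepaRG cells, ~100,000/well, were exposed for 48 h in serum-free induction medium with 0.5% DMSO to 8-point half-log series topping at 100 uM, in duplicate. mRNA measured by Fluidigm TaqMan qRT-PCR, normalized to ACTB, GAPDH and POLR2A.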

Read-out in assay [9]: X-box binding protein 1 (XBP1), XBP1 (gene 7494)
The assay can be described thus: LTEA_HepaRG_XBP1: Life Technologies and Expression Analysis (LTEA) Assay for X-box binding protein 1 (XBP1) using HepaRG (AID 2283540; active = hit-call score of the fitted dose curve at least 0.9, where 1 is the maximum; inactive = score below 0.9). Conditions: mRNA level, 48 h; actives raise or lower the signal. The method in brief: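 Differentiated human HepaRG cells in serum-free induction medium exposed 48 h in duplicate to eight half-log concentrations up to 100 uM in 0.5% DMSO. XBP1 mRNA measured by Fluidigm TaqMan qRT-PCR, normalized to ACTB, GAPDH, POLR2A; bidirectional fitting against DMSO.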

Assay [10] can be described thus: LTEA_HepaRG_LDH_cytotoxicity: Cytotoxicity Assessment in the Life Technologies and Expression Analysis (LTEA) Assay (AID 2283563).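 Note: LDH activity released into spent culture medium as a marker of cell death.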 In outline: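 Differentiated HepaRG cells in serum-free induction medium, exposed 48 h in duplicate to 8 half-log concentrations up to 100 uM in 0.5% DMSO. Cytotoxicity from LDH measured in spent medium, fit relative to DMSO.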
The target in assay [11] is Cellular tumor antigen p53 (Homo sapiens) (UniProt P04637). The assay can be described thus: TOX21_p53_BLA_p2_ratio: Tox21 HCT-116 p53 Agonism Beta-lactamase Assay, Ratio, Phase 2 (AID 2283592). The method in brief: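 HCT-116 cells with p53-responsive beta-lactamase reporter, 4000 cells/well, preincubated 5 h, then compound in DMSO (217-fold dilution) for 16 h at 37C. CCF4-AM substrate 2 h at room temperature; 460/530 nm emission ratio fitted upward versus DMSO.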

The nature of assay [12]: TOX21_p53_BLA_p3_viability: Viability Assessment in the Tox21 HCT-116 p53 Agonism Beta-lactamase Assay, Phase 3 (AID 2283593).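 Note: cells exposed to compound for 16 h before reading.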 In outline:
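HCT-116 cells (4000/well) rested 5 h at 37C, then got DMSO compounds by pin tool (217-fold dilution) for 16 h at 37C, 5% CO2. After the bla read, CellTiter-Glo was added and luminescence read at 30 min, room temperature.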

Assay [13] concerns the target Cellular tumor antigen p53 (Homo sapiens) (UniProt P04637). The assay can be described thus: TOX21_p53_BLA_p3_ratio: Tox21 HCT-116 p53 Agonism Beta-lactamase Assay, Ratio, Phase 3 (AID 2283596). In outline:
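HCT116 p53-bla cells (4000/well) given compound in DMSO (217-fold dilution) after 5 h, incubated 16 h at 37C. CCF4-AM substrate 2 h at room temperature; 460/530 nm emission ratio, gain fitted against DMSO.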

The nature of assay [14]: TOX21_p53_BLA_p4_viability: Viability Assessment in the Tox21 HCT-116 p53 Agonism Beta-lactamase Assay, Phase 4 (AID 2283597).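 Note: hits lower the luminescence signal meaning cytotoxicity.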 In outline:
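HCT-116 p53-bla cells, 4000/well, dosed after 5 h attachment and incubated 16 h at 37 °C, 5% CO2. Viability from CellTiter-Glo ATP luminescence after 30 min at room temperature, taken after the beta-lactamase read; loss of signal indicates cytotoxicity.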

For assay [15], the target named is Cellular tumor antigen p53 (Homo sapiens) (UniProt P04637). The assay can be described thus: TOX21_p53_BLA_p5_ratio: Tox21 HCT-116 p53 Agonism Beta-lactamase Assay, Ratio, Phase 5 (AID 2283599). The method in brief: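 HCT-116 cells carrying a p53-inducible beta-lactamase reporter were seeded at 4000 cells/well and dosed after 5 h with compound in DMSO (217-fold dilution). After 16 h at 37C, CCF4-AM substrate was added for 2 h, and the 460/530 nm emission ratio was scored as gain-of-signal versus DMSO.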

A short description of assay [16]: TOX21_p53_BLA_p5_viability: Viability Assessment in the Tox21 HCT-116 p53 Agonism Beta-lactamase Assay, Phase 5 (AID 2283600). In outline: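 HCT-116 p53 beta-lactamase reporter cells, 4000/well, were exposed to compound (pin transfer, 217-fold dilution) for 16 hours at 37C. Cellular ATP was read by CellTiter-Glo luminescence after 30 min at room temperature.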

Assay [17] concerns the target Cellular tumor antigen p53 (Homo sapiens) (UniProt P04637). The assay can be described thus: TOX21_p53_BLA_p4_ratio: Tox21 HCT-116 p53 Agonism Beta-lactamase Assay, Ratio, Phase 4 (AID 2283601). The method in brief:
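HCT116 cells carrying an inducible beta-lactamase reporter were plated at 4000 cells/well, rested 5 h, then exposed to compounds in DMSO (217-fold dilution) for 16 h at 37C. CCF4-AM substrate was loaded 2 h at room temperature; 460/530 nm emission ratio scored gain-of-signal versus DMSO.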

A short description of assay [18]: Tanguay_ZF_120hpf_MORT_legacy: (Legacy) Oregon State University Tanguay Lab 120 Hour Post-fertilization zebrafish Assay for Mortality (AID 2283633).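 For AC50: fitted as increase in binary mortality versus DMSO negative control.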 The method in brief: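 Dechorionated Tropical 5D wild-type zebrafish embryos, one per well from 6 hpf, static exposure in 0.64% DMSO at 28C until 120 hpf. Mortality scored as binary by brightfield microscopy at 24 and 120 hpf.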

Assay [19] in a line: TOX21_p53_BLA_p2_viability: Viability Assessment in the Tox21 HCT-116 p53 Agonism Beta-lactamase Assay, Phase 2 (AID 2283591).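 Note: compound exposure lasted 16 h at 37 °C; actives lower the ATP signal meaning cytotoxicity.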 The method in brief: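 HCT-116 p53-bla cells (4000/well) rested 5 h at 37C, then received compounds in DMSO (217-fold dilution) for 16 h at 37C, 5% CO2. After the CCF4 read, CellTiter-Glo was added; ATP luminescence was read after 30 min at room temperature.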

The term AC50 denotes the concentration at which the activity in the assay is half-maximal.

Sequence of Cellular tumor antigen p53 (Homo sapiens) (P04637 whole entry, looked up): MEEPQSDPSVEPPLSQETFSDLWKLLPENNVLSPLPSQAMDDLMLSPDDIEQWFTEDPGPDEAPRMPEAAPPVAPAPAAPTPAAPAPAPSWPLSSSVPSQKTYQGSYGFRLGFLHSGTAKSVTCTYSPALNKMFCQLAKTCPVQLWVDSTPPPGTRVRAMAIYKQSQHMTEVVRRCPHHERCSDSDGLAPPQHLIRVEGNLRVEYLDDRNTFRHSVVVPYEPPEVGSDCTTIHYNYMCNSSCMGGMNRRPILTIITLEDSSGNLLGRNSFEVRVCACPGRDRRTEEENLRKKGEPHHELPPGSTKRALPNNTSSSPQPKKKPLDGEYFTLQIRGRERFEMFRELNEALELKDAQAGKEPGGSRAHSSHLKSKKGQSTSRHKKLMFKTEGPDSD

`O=C(Nc1ccc2[nH]ccc2c1)c1cc2cc(F)ccc2n1Cc1cccc(F)c1`: the AC50 in assay [1] was 36.1 µM (active); in assay [2] it was 31.8 µM (active); in [3], 29.3 µM (active); in [6], 28.3 µM (active); in [7], 50 µM (active); in assay [8], 30.2 µM (active). Moreover, the concentration at half-maximal activity (AC50) in assay [10] was 38.3 µM (active); in [11] it was 59.4 µM (active); in assay [13], 86.7 µM (active); in assay [14], 46.1 µM (active); in [15], 83.2 µM (active); in assay [17], 42.2 µM (active). Besides, the call in assay [4], in [5], in [9], in assay [12], in [16] and in [18] was inactive.
As for `CC(C)(C)CC(C)(C)c1ccc(O)cc1`, the call in assay [1], in assay [2], in assay [3], in [4], in assay [5] and in assay [6] was inactive. The result in assay [7], in [8], in assay [9], in assay [12], in assay [17] and in [18] was inactive. Besides, the AC50 is 77 µM (active) in assay [10]; 74.7 µM (active) and 35.4 µM (active) in [11]; 35 µM (active) in [12]; 69 µM (active) and 22.2 µM (active) in [14]; 61.9 µM (active) and 38.6 µM (active) in [15]; 65.3 µM (active) and 39.6 µM (active) in [16]. In addition, the AC50 in [17] was 79.4 µM (active).
In the case of `C[C@@H]1C[C@@H]([C@H](O)CC2CC(=O)NC(=O)C2)C(=O)[C@@H](C)C1`, the AC50 in assay [1] was 16.4 µM (active); in assay [2] it was 48.9 µM (active); in assay [3], 31.1 µM (active); in assay [5], 80.6 µM (active); in assay [6] it was 7.51 µM (active); in assay [7] it was 36.2 µM (active). Also, the AC50 in assay [8] is 39.6 µM (active); in assay [9], 16.7 µM (active); in assay [10] it was 45.1 µM (active); in assay [11], 13.5 µM (active); in assay [14], 1.92 µM (active); in assay [18] it was 43.2 µM (active). For the same molecule, the call in assay [4], in assay [19], in assay [11], in assay [12], in assay [13] and in [14] was inactive. The result in assay [15], in [16] and in [17] was inactive.
